What all share (assay): qHTS profiling for inhibitors of Plasmodium falciparum proliferation (AID 504749); further: nearly all actives have a fitted effect of over 60% in size
What all share (conditions): P. falciparum in erythrocytes, SYBR Green DNA, 72 h; series mostly up to 28.7 µM

For one test, the system named is CP194. A digest of the protocol: (§1)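 Three-day growth assay of blood-stage parasites in erythrocytes (0.3% parasitemia, 2.5% hematocrit) at 37 C, 5% CO2, quantified by SYBR Green DNA staining after overnight detergent lysis.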
The next test deals with CP201. A digest of the protocol:
as §1

Another test deals with CP211. A digest of the protocol: as §1
The next test has as its system CP215. A digest of the protocol: as §1
Another test concerns CP217. A digest of the protocol: as §1
A further test has as its system CP238. A digest of the protocol: as §1
Another test has as its system CP247. The method in brief:
as §1

The next test concerns CP250. The method in brief:
as §1

The subject of the next test is CP237. The method in brief: as §1
For another test, the system named is CP203. The method in brief:
as §1

These results are taken from PubChem BioAssay (NCATS).

Inconclusive results are not listed. The source made the active and inactive calls. The call rests on the fitted dose curve; in most records, active means well fitted inhibition curve with a large enough effect; inconclusive means small, poorly fitted or top-dose-only effect; inactive means flat fitted curve, though single readings scatter.
Potency means the concentration at half of the fitted maximal effect.

Consider `O=C1CC2(CCCC2)CC(=O)N1CCCCN1CCN(c2ncccn2)CC1`, for which the Potency entry in the test with CP194, with CP201, in the test on CP211, in the test with CP215, in the test with CP217 and with CP238 was “inactive” throughout. Also, the Potency entry with CP247 and with CP250 was “inactive” each time.
Turning to `CC[N+](C)(C)c1cccc(O)c1`, the Potency result with CP194, with CP201, in the test on CP211, in the test on CP217, in the test on CP237 and in the test on CP238 was “inactive” each time. Further, the Potency result in the test with CP247 and in the test on CP250 was “inactive” throughout.
On to `CCCCNC(=O)NS(=O)(=O)c1ccc(C)cc1`, for which the Potency result in the test with CP194, with CP201, with CP211, in the test on CP215, in the test with CP217 and in the test with CP237 was “inactive” in each case. In addition, the Potency result in the test on CP238, in the test on CP247 and in the test on CP250 was “inactive” each time.
As to `C#CCN(C)CCCOc1ccc(Cl)cc1Cl`, the Potency entry with CP194, in the test with CP201, in the test with CP211, with CP215, with CP217 and in the test on CP237 was “inactive” each time. The Potency entry in the test with CP238 and with CP247 was “inactive” each time.
Take `COc1cc2c(cc1OC)-c1cc(=Nc3c(C)cc(C)cc3C)n(C)c(=O)n1CC2`: the Potency is 4.78 µM (active) in the test with CP194; 4.26 µM (active) in the test with CP201; 5.36 µM (active) with CP215; 3.55 µM (active) in the test with CP217; 3.16 µM (active) in the test with CP237; 10 µM (active) in the test with CP238. In addition, the Potency with CP247 is 5.62 µM (active); in the test on CP250, 3.55 µM (active).
As for `CCCCCCCC/C=C\CCCCCCCC(=O)NCc1ccc(O)c(OC)c1`, the Potency result in the test with CP194, with CP201, in the test on CP203, with CP211 and in the test with CP215 was “inactive” throughout. Further, in the test with CP247, the Potency is 7.08 µM (active).
With `CCN1CCC[C@H]1CNC(=O)c1c(O)c(Cl)cc(Cl)c1OC`, the Potency result in the test with CP194, in the test with CP201, in the test on CP211, in the test on CP215, in the test with CP217 and with CP237 was “inactive” each time. For the same compound, the Potency entry with CP238, in the test with CP247 and in the test on CP250 was “inactive” throughout.
With `CCN(CC)CC(=O)Nc1c(C)cccc1C`, the Potency entry in the test on CP194, in the test with CP201, with CP211, in the test with CP215, in the test with CP217 and in the test with CP238 was “inactive” each time. In addition, the Potency entry with CP247 and in the test with CP250 was “inactive” in each case.
In the case of `CN(C)C(=O)Oc1ccc[n+](C)c1`, the Potency result in the test on CP194, with CP201, in the test on CP211, in the test with CP215, in the test on CP217 and with CP237 was “inactive” in each case. In addition, the Potency result in the test with CP238 and in the test on CP250 was “inactive” in each case.
On to `COC(=O)[C@H]1[C@H]2C[C@@H]3c4[nH]c5cc(OC)ccc5c4CCN3C[C@H]2C[C@@H](OC(=O)c2cc(OC)c(OC)c(OC)c2)[C@@H]1OC`, for which the Potency is 9.53 µM (active) in the test with CP194; 12 µM (active) in the test with CP201; 6.75 µM (active) with CP211; 9.53 µM (active) in the test on CP215; 11.2 µM (active) in the test with CP217; 11.2 µM (active) with CP237. Also, the Potency with CP238 and with CP247 was 11.2 µM (active) throughout.
Consider `CC(C(=O)O)c1ccc(CC2CCCC2=O)cc1` (centres undefined), for which the Potency entry in the test with CP194, in the test with CP201, in the test on CP211, with CP215, in the test on CP217 and with CP237 was “inactive” in each case. Also, the Potency entry with CP238, in the test with CP247 and with CP250 was “inactive” each time.
In the case of `CNCCC(Oc1ccccc1OC)c1ccccc1` (centres undefined), the Potency entry in the test on CP211, in the test with CP215, with CP237 and with CP250 was “inactive” each time.
For `COc1ccc(CCN(C)CCCC(C#N)(c2cc(OC)c(OC)c(OC)c2)C(C)C)cc1OC` (centres undefined), in the test with CP250, the Potency result is “inactive”.
Regarding `CCCC(C(=O)OCCN(CC)CC)(c1ccccc1)c1ccccc1`, the Potency is 12 µM (active) in the test with CP203, 12 µM (active) in the test on CP215, 10 µM (active) in the test with CP237 and 8.91 µM (active) in the test on CP247.
Take `C[C@H](CS)C(=O)N1CCC[C@H]1C(=O)O`: the Potency entry with CP194, with CP201, with CP215, in the test on CP217, with CP237 and with CP238 was “inactive” in each case. The Potency entry with CP247 and in the test on CP250 was “inactive” throughout.
As to `COc1ccc(CN(CCN(C)C)c2ccccn2)cc1`, the Potency result with CP201, in the test with CP211, in the test with CP215, in the test with CP217, in the test on CP238 and in the test on CP247 was “inactive” each time. In the test on CP250, the Potency result is “inactive”. For the same compound, the Potency in the test with CP237 is 5.01 µM (active).
Take `COCCOC(=O)C1=C(C)NC(C)=C(C(=O)OC(C)C)C1c1cccc([N+](=O)[O-])c1` (centres undefined): the Potency in the test with CP203 was 12 µM (active). Moreover, the Potency result with CP250 was “inactive”.
With `CN(C)C/C=C(/c1ccc(Br)cc1)c1cccnc1`, the Potency result with CP194, with CP201, in the test with CP215, in the test with CP217, in the test on CP238 and in the test with CP247 was “inactive” in each case. In addition, the Potency result in the test on CP250 was “inactive”.
In the case of `CC1=C(C)C(=O)C(CCCCC#CCCCC#CCO)=C(C)C1=O`, the Potency in the test with CP194 is 19 µM (active); in the test with CP203 it was 15.1 µM (active); in the test with CP215, 15.1 µM (active); in the test on CP217 it was 10 µM (active).
Consider `CN(C)CCN(Cc1cccs1)c1ccccn1`, for which the Potency in the test on CP237 is 2 µM (active); in the test with CP238, 11.2 µM (active).
Take `CCc1cccc(N(C)C(N)=Nc2cccc3ccccc23)c1`: the Potency in the test with CP203 was 4.78 µM (active).
For the compound `CN(C)CCOC(=O)COc1ccc(Cl)cc1`, the Potency entry with CP201, with CP211, in the test with CP215, with CP217, in the test on CP238 and with CP250 was “inactive” throughout.
As for `CN(C)CC/C=C1\c2ccccc2COc2ccccc21`, the Potency result in the test with CP250 is “inactive”.
In the case of `OCCN1CCN(CCCN2c3ccccc3C=Cc3ccccc32)CC1`, the Potency with CP194 is 7.57 µM (active); with CP203, 6.75 µM (active); in the test with CP211, 12 µM (active); in the test with CP215, 8.49 µM (active); with CP217, 7.08 µM (active); with CP237, 5.01 µM (active). Also, the Potency with CP238 is 11.2 µM (active); in the test on CP247 it was 5.01 µM (active); in the test on CP250, 6.31 µM (active).
Turning to `CN(C)CC[C@@H](c1ccc(Br)cc1)c1ccccn1`, the Potency entry in the test on CP211, in the test with CP217 and in the test on CP250 was “inactive” in each case.
As for `NC(=O)N1c2ccccc2C=Cc2ccccc21`, the Potency entry in the test with CP194, with CP201, in the test on CP215, with CP217, in the test with CP237 and in the test with CP238 was “inactive” each time. The Potency entry in the test on CP247 and with CP250 was “inactive” each time.
In the case of `CCC(=O)c1ccc2c(c1)N(CCCN(C)C)c1ccccc1S2`, the Potency entry in the test with CP250 is “inactive”.
In the case of `O=C(CCCN1CCC(O)(c2cccc(C(F)(F)F)c2)CC1)c1ccc(F)cc1`, in the test with CP201, the Potency result is “inactive”. Further, the Potency in the test on CP215 is 10.7 µM (active); with CP237 it was 7.94 µM (active); in the test with CP238, 12.6 µM (active); in the test with CP247 it was 7.08 µM (active); in the test on CP250, 10 µM (active).
Consider `CCOC(=O)C1=C(C)NC(C)=C(C(=O)OC)C1c1cccc(Cl)c1Cl` (centres undefined), for which the Potency entry in the test with CP201, in the test on CP211, in the test with CP217, in the test on CP237, in the test with CP238 and in the test with CP247 was “inactive” throughout. In addition, the Potency result in the test with CP250 is “inactive”.
For `C=CCc1ccccc1OCC(O)CNC(C)C` (centres undefined), the Potency is 15.1 µM (active) in the test with CP194, 10.7 µM (active) in the test on CP203, 5.01 µM (active) in the test on CP237 and 11.2 µM (active) in the test with CP238. Also, the Potency result in the test with CP250 was “inactive”.
For the compound `CCN(CC)CCNC(=O)c1cc(S(C)(=O)=O)ccc1OC`, the Potency result in the test on CP217, with CP237, in the test with CP238, in the test on CP247 and in the test on CP250 was “inactive” in each case.
Consider `CN(C)CCCN1c2ccccc2Sc2ccc(C(F)(F)F)cc21`, for which the Potency result with CP201, in the test with CP211, with CP238, with CP247 and with CP250 was “inactive” throughout.
For the compound `CC(C)COCC(CN(Cc1ccccc1)c1ccccc1)N1CCCC1` (centres undefined), the Potency result with CP194, in the test with CP211, in the test on CP217, in the test on CP238, with CP247 and in the test with CP250 was “inactive” each time. Further, the Potency was 7.57 µM (active) in the test on CP215 and 5.01 µM (active) in the test on CP237.
On to `CCOC(=O)C1=C(C)NC(C)=C(C(=O)OC)C1c1cccc([N+](=O)[O-])c1` (centres undefined), for which the Potency in the test on CP237 is 12.6 µM (active); with CP238, 10 µM (active).
In the case of `NC(N)=NC(=O)Cc1c(Cl)cccc1Cl`, the figures for the Potency in the test with CP217 and in the test with CP250 were 6.31 µM (active) and 7.08 µM (active), respectively. In the test on CP238, the Potency result is “inactive”.
